# Laboratory results: PubChem BioAssay (NCATS)
# Results filed as inconclusive are left out. A call without a number means that no potency is given here. The source made the active and inactive calls. The call rests on the fitted dose curve; in most records, active means well fitted curve in the direction sought with a large enough effect; inconclusive means small, poorly fitted or top-dose-only effect, or another doubt; inactive means no such curve, though single readings can be large; an effect the other way counts as inactive or inconclusive.
# Assay: qHTS of pediatric cancer cell lines to identify multiple opportunities for drug repurposing: Primary screen for DAOY cells (AID 1347090); further: nearly all actives have a fitted effect of over 55% in size
# Settings: DAOY medulloblastoma viability, CellTiter-Glo luminescence, 48 h; series mostly up to 46 µM
# How it was run: (§1)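 Cell viability, CellTiter-Glo luminescence; 500-1,000 cells/well, 8- or 11-point titration, 48 h compound exposure at 37 degrees C, 5% CO2. Controls: DMSO neutral, bortezomib 2.3 µM final as positive.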
row,Structure (SMILES),Potency
1,Cc1cccc(C)c1NC(=O)CN1CCN(CCCC(c2ccc(F)cc2)c2ccc(F)cc2)CC1,inactive
2,CCCN1CCCC[C@H]1C(=O)Nc1c(C)cccc1C,inactive
3,C[C@]12CC[C@@H]3c4ccc(O)cc4CC[C@H]3[C@@H]1C[C@@H](O)[C@@H]2O,inactive
4,C#C[C@]1(OC(C)=O)CC[C@H]2[C@@H]3CCC4=C[C@@H](OC(C)=O)CC[C@@H]4[C@H]3CC[C@@]21C,inactive
5,CCN(CC)C(=O)/C(C#N)=C/c1cc(O)c(O)c([N+](=O)[O-])c1,inactive
6,CCOc1ccc(NC(=O)CC(C)O)cc1 (stereo not drawn),inactive
7,CN(C)CCCOc1nn(Cc2ccccc2)c2ccccc12,inactive
8,C=C1C(=C/C=C2\CCC[C@]3(C)[C@@H]([C@H](C)/C=C/[C@@H](O)C4CC4)CC[C@@H]23)C[C@@H](O)C[C@@H]1O,inactive
9,COc1ccc(OC)c(C(O)CNC(=O)CN)c1 (stereo not drawn),inactive
10,CN(C)CC/C=C1\c2ccccc2Sc2ccc(Cl)cc21,inactive
11,Cc1cc(=O)n(-c2ccccc2)n1C,inactive

# Assay: qHTS of pediatric cancer cell lines to identify multiple opportunities for drug repurposing: Primary screen for SJ-GBM2 cells (AID 1347091); further: potency means the concentration at half of the fitted maximal effect
# Settings: SJ-GBM2 viability, CellTiter-Glo luminescence, 48 h; series mostly up to 46 µM
# How it was run: as §1
row,Structure (SMILES),Potency
1,Cc1cccc(C)c1NC(=O)CN1CCN(CCCC(c2ccc(F)cc2)c2ccc(F)cc2)CC1,21.1 µM (active)
2,CCCN1CCCC[C@H]1C(=O)Nc1c(C)cccc1C,inactive
3,C[C@]12CC[C@@H]3c4ccc(O)cc4CC[C@H]3[C@@H]1C[C@@H](O)[C@@H]2O,inactive
4,C#C[C@]1(OC(C)=O)CC[C@H]2[C@@H]3CCC4=C[C@@H](OC(C)=O)CC[C@@H]4[C@H]3CC[C@@]21C,inactive
5,CCN(CC)C(=O)/C(C#N)=C/c1cc(O)c(O)c([N+](=O)[O-])c1,inactive
6,CCOc1ccc(NC(=O)CC(C)O)cc1 (stereo not drawn),inactive
7,C=C1C(=C/C=C2\CCC[C@]3(C)[C@@H]([C@H](C)/C=C/[C@@H](O)C4CC4)CC[C@@H]23)C[C@@H](O)C[C@@H]1O,inactive
8,COc1ccc(OC)c(C(O)CNC(=O)CN)c1 (stereo not drawn),inactive
9,Oc1ccc(O)cc1,inactive
10,Cc1cc(=O)n(-c2ccccc2)n1C,inactive

# Assay: qHTS of pediatric cancer cell lines to identify multiple opportunities for drug repurposing: Primary screen for A673 cells (AID 1347092); further: nearly all actives have a fitted effect of over 45% in size
# Settings: A673 Ewing sarcoma viability, CellTiter-Glo ATP luminescence, 48 h; series mostly up to 46 µM
# How it was run: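 A673 cells (500-1,000 cells/well in growth media) were pre-incubated 5 h at 37 degrees C, then exposed to compounds for 48 h. Viability was read as CellTiter-Glo luminescence; concentration-response curves came directly from the primary screen.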
row,Structure (SMILES),Potency
1,Cc1cccc(C)c1NC(=O)CN1CCN(CCCC(c2ccc(F)cc2)c2ccc(F)cc2)CC1,inactive
2,CCCN1CCCC[C@H]1C(=O)Nc1c(C)cccc1C,inactive
3,C[C@]12CC[C@@H]3c4ccc(O)cc4CC[C@H]3[C@@H]1C[C@@H](O)[C@@H]2O,inactive
4,CCN(CC)C(=O)/C(C#N)=C/c1cc(O)c(O)c([N+](=O)[O-])c1,inactive
5,CCOc1ccc(NC(=O)CC(C)O)cc1 (stereo not drawn),inactive
6,COc1ccc(OC)c(C(O)CNC(=O)CN)c1 (stereo not drawn),inactive
7,Cc1cc(=O)n(-c2ccccc2)n1C,inactive
